From PubChem BioAssay (Tox21)
Results filed as inconclusive are left out. Activity calls are given as the source filed them. Unless noted, the call rests on the fitted dose curve; in most records, active means well fitted curve in the direction sought with a large enough effect in the repeat runs; inconclusive means weak or mixed curves; inactive means no such curve, though single readings can be large; an effect the other way counts as inactive or inconclusive.

Tests used:
[1] = qHTS assay to identify small molecule agonists of the peroxisome proliferator-activated receptor delta (PPARd) signaling pathway - cell viability counter screen (AID 743211); further: nearly all actives have a fitted effect of over 55% in size
Summary of the method: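 HEK293H PPARd-bla, 3000 cells/well; 5 h preincubation 37C/5% CO2; cpd in DMSO, 17 h 37C; B/G FRET substrate 2 h RT; CellTiter-Glo 30 min RT, luminescence.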

[2] = biological target: Peroxisome proliferator-activated receptor delta (Homo sapiens) (UniProt Q03181); assay: qHTS assay to identify small molecule agonists of the peroxisome proliferator-activated receptor delta (PPARd) signaling pathway (AID 743212; calls by dose curve)
Chain of Peroxisome proliferator-activated receptor delta (Homo sapiens) (Q03181 whole entry, looked up): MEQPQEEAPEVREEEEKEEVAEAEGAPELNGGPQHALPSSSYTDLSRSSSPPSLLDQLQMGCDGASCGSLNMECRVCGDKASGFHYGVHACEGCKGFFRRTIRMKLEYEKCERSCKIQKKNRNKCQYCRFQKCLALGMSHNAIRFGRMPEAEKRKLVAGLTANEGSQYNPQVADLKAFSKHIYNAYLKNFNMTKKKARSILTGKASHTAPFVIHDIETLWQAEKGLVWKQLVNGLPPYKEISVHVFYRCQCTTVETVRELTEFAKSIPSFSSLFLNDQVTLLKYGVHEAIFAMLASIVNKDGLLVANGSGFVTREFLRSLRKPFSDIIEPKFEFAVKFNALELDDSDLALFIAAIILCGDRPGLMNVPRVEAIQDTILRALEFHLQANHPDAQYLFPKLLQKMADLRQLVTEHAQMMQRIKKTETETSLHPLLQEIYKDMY
Summary of the method: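 Tox21 library screened in GeneBLAzer PPARd UAS-bla HEK293H cells. After compound treatment at 37 C, a FRET-based beta-lactamase substrate was applied for 2 h and fluorescence recorded.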

[3] = qHTS assay to identify small molecule antagonists of the peroxisome proliferator-activated receptor delta (PPARd) signaling pathway - cell viability counter screen (AID 743213); further: nearly all actives have a fitted effect of over 50% in size
Summary of the method: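 PPARd-bla HEK293H cells (3000/well) got compound plus 300 nM L165041 agonist for 17 h at 37 C. Viability in the same wells came from CellTiter-Glo luminescence after 30 min at room temperature.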

[4] = qHTS assay to identify small molecule agonists of the farnesoid-X-receptor (FXR) signaling pathway - cell viability counter screen (AID 743218); further: nearly all actives have a fitted effect of over 45% in size
Summary of the method: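 Quantitative HTS counter screen measuring ATP-based viability via CellTiter-Glo luminescence in HEK 293T cells carrying a UAS-driven beta-lactamase reporter, after 16 h compound exposure at 37 C.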

[5] = qHTS assay to identify small molecule antagonists of the farnesoid-X-receptor (FXR) signaling pathway - cell viability counter screen (AID 743221; active means well fitted cell-killing curve with a large enough effect in the repeat runs, not every such curve was filed as active; further: nearly all actives have a fitted effect of over 50% in size)
Summary of the method: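 Luminescence from CellTiter-Glo measures cytotoxicity in GeneBLAzer FXR-UAS-bla HEK 293T cells. Cells were exposed to compounds with 50 uM chenodeoxycholic acid (final) for 16 h at 37 C, in wells also used for the reporter readout.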

[6] = biological target: Vitamin D3 receptor (Homo sapiens) (UniProt P11473); assay: qHTS assay to identify small molecule agonists of the vitamin D receptor (VDR) signaling pathway (AID 743222; calls by dose curve)
Chain of Vitamin D3 receptor (Homo sapiens) (P11473 whole entry, looked up): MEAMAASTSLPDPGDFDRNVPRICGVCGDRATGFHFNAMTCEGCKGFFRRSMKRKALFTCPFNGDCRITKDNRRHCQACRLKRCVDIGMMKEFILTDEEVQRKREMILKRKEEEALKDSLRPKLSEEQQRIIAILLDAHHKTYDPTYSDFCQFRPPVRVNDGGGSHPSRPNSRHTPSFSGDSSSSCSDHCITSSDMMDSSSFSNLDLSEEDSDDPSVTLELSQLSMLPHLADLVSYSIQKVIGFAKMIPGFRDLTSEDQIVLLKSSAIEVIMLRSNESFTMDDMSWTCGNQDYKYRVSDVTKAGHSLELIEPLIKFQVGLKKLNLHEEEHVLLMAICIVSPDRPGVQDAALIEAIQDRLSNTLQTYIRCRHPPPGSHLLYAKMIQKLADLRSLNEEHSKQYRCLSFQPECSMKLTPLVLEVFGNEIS
Summary of the method: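 Tox21 cell reporter format: VDR-bla line, 16 h compound exposure in 5% CO2 at 37C, then fluorescence intensity after 2 h with LiveBLAzer B/G FRET substrate.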

[7] = biological target: Vitamin D3 receptor (Homo sapiens) (UniProt P11473); assay: qHTS assay to identify small molecule antagonists of the vitamin D receptor (VDR) signaling pathway (AID 743223; active means well fitted inhibition curve with a large enough effect in the signal ratio in the repeat runs, not every such curve was filed as active; the % refers to the signal ratio)
Summary of the method: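 Antagonist mode uses 1alpha,25-dihydroxyvitamin D3 at 3 nM final as stimulus. VDR-bla cells receive compounds in DMSO, incubate 16 h at 37C, then a beta-lactamase FRET substrate for 2 h at room temperature before fluorescence measurement.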

[8] = qHTS assay to identify small molecule agonists of the vitamin D receptor (VDR) signaling pathway - cell viability counter screen (AID 743224); further: series mostly up to about 63 µM; nearly all actives have a fitted effect of over 50% in size
Summary of the method: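 CellTiter-Glo viability readout on VDR-bla cells, measured after 16 h of compound treatment at 37C in the same wells.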

[9] = qHTS assay to identify small molecule antagonists of the vitamin D receptor (VDR) signaling pathway - cell viability counter screen (AID 743225); further: nearly all actives have a fitted effect of over 50% in size
Summary of the method: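 Read-out: CellTiter-Glo luminescence measured 30 min after reagent addition at room temperature. Cells were VDR-bla HEK 293T exposed 16 h at 37C, 5% CO2, to compound with 3 nM final calcitriol agonist.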

[10] = qHTS assay to identify small molecule agonists of the NFkB signaling pathway - cell viability counter screen (AID 1159515; calls by dose curve; further: series mostly up to about 61 µM; nearly all actives have a fitted effect of over 55% in size)
Summary of the method: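 Tox21 library compounds were tested for cytotoxicity against NFkB-bla ME-180 cells during a 5 hr exposure at 37 C. CellTiter-Glo luminescence served as the viability read-out.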

[11] = qHTS assay to identify small molecule agonists of the endoplasmic reticulum stress response signaling pathway (AID 1159516; active means well fitted activation curve with a large enough effect in the signal ratio in the repeat runs, not every such curve was filed as active; the % refers to the signal ratio)
Summary of the method: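 Fluorescence at 460 and 530 nm (405 nm excitation) reports beta-lactamase from an ER stress response element in HeLa cells treated 5 hr at 37 C.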

[12] = biological target: Nuclear receptor ROR-gamma (Homo sapiens) (UniProt P51449); assay: qHTS assay to identify small molecule antagonists of the retinoid-related orphan receptor gamma (ROR-gamma) signaling pathway (AID 1159521)
Summary of the method: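 CHO Tet-on RORγ, RORE-luc reporter. Cpd 2 h pre-incubation, then dox hyclate 1 uM final, 16 h, 37 C/5% CO2. ONE-Glo luminescence; decrease = antagonist.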

[13] = qHTS assay to identify small molecule agonists of the AP-1 signaling pathway - cell viability counter screen (AID 1159525; calls by dose curve; further: nearly all actives have a fitted effect of over 55% in size)
Summary of the method: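 Same-well cytotoxicity counter screen of the Tox21 10K library in ME-180 cells. The readout is ATP-dependent luminescence after 5 h compound treatment. Data are normalised to DMSO and tetra n-octyl ammonium bromide controls.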

[14] = qHTS assay to identify small molecule agonists of the AP-1 signaling pathway (AID 1159526; calls by dose curve)
[15] = qHTS assay to identify small molecule antagonists of the retinoid-related orphan receptor gamma (ROR-gamma) signaling pathway - cell viability counter screen (AID 1159520); further: nearly all actives have a fitted effect of over 50% in size
Summary of the method: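 Tet-on ROR gamma CHO cells were given compounds for 2 hr, then doxycycline hyclate at 1 uM final, and incubated 16 hr at 37 C. Viability was measured as ATP content by CellTiter-Glo luminescence.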

[16] = biological target: Peroxisome proliferator-activated receptor delta (Homo sapiens) (UniProt Q03181); assay: qHTS assay to identify small molecule antagonists of the peroxisome proliferator-activated receptor delta (PPARd) signaling pathway (AID 743215; active means well fitted inhibition curve with a large enough effect in the signal ratio in the repeat runs, not every such curve was filed as active; the % refers to the signal ratio;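 further: cells stimulated with agonist L165041 at 300 nM final during compound exposure; series mostly up to about 62 µM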)
Summary of the method: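 Here, a reporter line (HEK293H, beta-lactamase under a UAS) measures PPARd signaling. Compounds are tested against agonist L165041 at 300 nM final concentration over 17 h at 37 C, with fluorescence read after substrate.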

[17] = qHTS assay to identify small molecule agonists of the endoplasmic reticulum stress response signaling pathway - cell viability counter screen (AID 1159517; calls by dose curve)
Summary of the method: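 In parallel with the ESRE reporter read, cytotoxicity was scored by CellTiter-Glo luminescence (30 min, room temperature) on HeLa ESRE-bla cells dosed for 5 hr.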

[18] = biological target: Retinoic acid receptor RXR-alpha (Homo sapiens) (UniProt P19793); assay: qHTS assay to identify small molecule agonists of the RXR signaling pathway (AID 1159527; calls by dose curve; further: nearly all actives have a fitted effect of over 35% in size)
Chain of Retinoic acid receptor RXR-alpha (Homo sapiens) (P19793 whole entry, looked up): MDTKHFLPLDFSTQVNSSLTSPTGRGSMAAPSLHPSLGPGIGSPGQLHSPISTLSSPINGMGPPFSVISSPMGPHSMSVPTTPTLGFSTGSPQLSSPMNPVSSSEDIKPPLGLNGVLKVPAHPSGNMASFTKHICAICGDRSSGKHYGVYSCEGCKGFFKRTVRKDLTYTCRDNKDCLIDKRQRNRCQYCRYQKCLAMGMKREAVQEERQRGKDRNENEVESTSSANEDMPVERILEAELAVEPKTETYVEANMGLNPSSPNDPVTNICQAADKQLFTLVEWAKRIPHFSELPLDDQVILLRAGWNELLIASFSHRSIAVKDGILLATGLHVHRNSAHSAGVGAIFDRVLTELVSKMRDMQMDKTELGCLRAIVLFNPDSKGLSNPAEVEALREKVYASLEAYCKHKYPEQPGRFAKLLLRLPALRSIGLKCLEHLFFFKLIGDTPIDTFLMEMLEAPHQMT
Summary of the method: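 Read-out: beta-lactamase FRET ratio (405 nm excitation, 460 and 530 nm emission) after 2 hr substrate loading at room temperature. Cells were RXR-alpha-UAS-bla HEK 293T treated with compounds for 16 hr in 2% charcoal-stripped FBS medium.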

[19] = biological target: Bile acid receptor (Homo sapiens) (UniProt Q96RI1); assay: qHTS assay to identify small molecule antagonists of the farnesoid-X-receptor (FXR) signaling pathway (AID 743217; active means well fitted inhibition curve with a large enough effect in the signal ratio in the repeat runs, not every such curve was filed as active; the % refers to the signal ratio)
Chain of Bile acid receptor (Homo sapiens) (Q96RI1 whole entry, looked up): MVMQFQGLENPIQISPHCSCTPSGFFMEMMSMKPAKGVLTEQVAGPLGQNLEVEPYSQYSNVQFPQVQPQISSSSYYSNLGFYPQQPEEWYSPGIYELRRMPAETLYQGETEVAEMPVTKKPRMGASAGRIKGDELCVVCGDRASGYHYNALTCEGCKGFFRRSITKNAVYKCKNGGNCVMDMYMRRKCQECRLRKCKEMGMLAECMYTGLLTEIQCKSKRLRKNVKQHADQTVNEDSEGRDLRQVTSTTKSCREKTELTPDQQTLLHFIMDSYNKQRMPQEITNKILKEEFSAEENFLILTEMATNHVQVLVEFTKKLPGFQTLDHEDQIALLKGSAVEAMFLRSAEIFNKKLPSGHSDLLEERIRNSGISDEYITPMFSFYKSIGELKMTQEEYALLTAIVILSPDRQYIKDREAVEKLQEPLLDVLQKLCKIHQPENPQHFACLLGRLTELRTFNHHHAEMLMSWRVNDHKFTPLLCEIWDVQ
Summary of the method: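 Test compounds are pin-transferred onto FXR-bla HEK 293T cells, then chenodeoxycholic acid is added at 50 uM final. After 16 h at 37 °C, LiveBLAzer B/G substrate is applied for 2 h at room temperature and fluorescence read.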

[20] = biological target: Bile acid receptor (Homo sapiens) (UniProt Q96RI1); assay: qHTS assay to identify small molecule agonists of the farnesoid-X-receptor (FXR) signaling pathway (AID 743220; active means well fitted activation curve with a large enough effect in the signal ratio in the repeat runs, not every such curve was filed as active; the % refers to the signal ratio)
Summary of the method: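 FXR-UAS-bla HEK 293T cells carrying a UAS-driven beta-lactamase reporter were plated for 5 h at 37C/5% CO2, then exposed to DMSO-dissolved Tox21 10K compounds for 16 h at 37C. A LiveBLAzer B/G FRET substrate was loaded for 2 h at room temperature before fluorescence reading.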

Measured: Potency

Oc1cc(Cl)cc(Cl)c1
not listed: [15] | [16] | [17] | [18] | [19] | [20]
inactive: all other assays above

COc1c2c(cc3c1OCO3)CCN(C)C2
not listed: [5] | [6] | [14] | [16] | [17] | [18] | [19] | [20]
inactive: all other assays above

BrCCCBr
not listed: [8] | [11] | [19] | [20]
inactive: all other assays above

CN(C)CCc1c[nH]c2ccccc12
inactive: [1] | [3] | [4] | [7] | [8] | [9] | [10] | [11] | [15] | [12] | [13]

Nc1ccc(N=Nc2ccccc2)cc1
inactive: [10] | [17] | [15] | [12] | [13]

CC1CCCC1
not listed: [3] | [4] | [14] | [17] | [18] | [19] | [20]
inactive: all other assays above

CCC(C)Nc1c([N+](=O)[O-])cc(C(C)(C)C)cc1[N+](=O)[O-] (stereo not given)
not listed: [4] | [6] | [8] | [11] | [18] | [19] | [20]
inactive: all other assays above

C=CC(=C)C
not listed: [12] | [15] | [17] | [18]
inactive: all other assays above
